Bioassay records from PubChem BioAssay.
TRHR enhancer: allosterically enhances the human TRH receptor; P34981; TRHR cells, fluo-8 calcium fluorescence, EC20 TRH enhancement; enhancement, % at 2 µM; hit rate 0.66% among 360,000; in the data active = enhancement above about 30%
Target sequence (P34981 whole entry, looked up): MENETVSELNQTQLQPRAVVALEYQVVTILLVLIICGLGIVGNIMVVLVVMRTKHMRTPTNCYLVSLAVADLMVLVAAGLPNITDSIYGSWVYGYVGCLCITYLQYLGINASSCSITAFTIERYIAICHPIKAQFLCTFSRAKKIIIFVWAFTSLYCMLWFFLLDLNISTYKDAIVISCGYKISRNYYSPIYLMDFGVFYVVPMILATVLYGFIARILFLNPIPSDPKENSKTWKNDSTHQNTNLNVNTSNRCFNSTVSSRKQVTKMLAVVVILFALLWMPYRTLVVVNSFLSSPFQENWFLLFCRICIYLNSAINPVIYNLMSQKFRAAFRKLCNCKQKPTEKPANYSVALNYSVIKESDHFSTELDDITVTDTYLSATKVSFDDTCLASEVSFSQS
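TRHR-expressing cells loaded with fluo-8 calcium dye were read kinetically (ex 480/em 530) during compound addition, then stimulated with an EC20 of TRH (10 nM final). Enhancement of the Gq-mediated intracellular calcium response was scored.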
D1 antagonist: antagonists of human D1 dopamine receptor | P21728 | HEK293 TREx D1 cells, calcium flux, dopamine EC80; hits give low values | activity change, negative = inhibition, % at 10 µM | hit rate 3.2% among 360,000; in the data active = activity change below about -30%
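HEK293 T-REx cells expressing inducible, force-coupled D1 receptor; no-wash Ca dye, 30–90 min RT. Cmpd → 180 s read at 1 Hz → EC80 DA → 180 s read.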
D1 PAM: human D1 dopamine receptor positive modulation. P21728. potentiation, % at 10 µM. HEK293 TREx D1 cells, calcium flux, dopamine EC20 potentiation. hit rate 0.036% among 360,000. AID 504651; in the data active = potentiation above about 30%
D1 ag: activates the human D1 dopamine receptor; P21728; HEK293 T-REx D1 cells, calcium flux, agonist mode; activation, % at 2 µM; hit rate 1% among 360,000; AID 504660
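Agonism was scored from calcium flux recorded over 180 s (1 read/s) after pintool compound addition, following a 10-cycle baseline. Cells were inducible force-coupled HEK293 TREx D1, plated overnight at 30 C and loaded with no-wash calcium dye.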
GRP78 ERSR act: inducers of ER stress response in human glioma cells; hit rate 0.02% among 420,000; Potency, µM, usual class: activators; AID 602332; U87-MG GRP78 promoter luciferase reporter, 16 h; active = well fitted activation curve with a large enough effect; inconclusive = small, poorly fitted or top-dose-only effect; inactive = no such curve, though single readings can be large or run the other way; also: series mostly up to about 76 µM; nearly all actives have a fitted effect of over 35% in size
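ERSR induction read as luciferase luminescence (Bright-Glo, 10 min at room temperature) in stably transfected human U87-MG glioma cells exposed to compounds for 16 h, using GRP78 as sensor.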
TRHR agonist: agonists of human TRH receptor | TRHR cells, calcium flux fluo-8, FDSS agonist mode | activation, % at 2 µM | hit rate 0.18% among 360,000 | AID 493084
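Agonist-mode FDSS calcium read (Ex 480/Em 530, 1 s cycles) in 1536-well TRHR cells with fluo-8 dye, after 10-cycle baseline and 23 nL compound addition; TRH at EC20 (10 nM final) added afterwards for the enhancer phase.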
Of the large screens only hits and unclear results are named; the others gave an inactive call. Sampled rows, rich in hits. Any-hit rate of the full collection: about 4%. Rule as the data show it, unless noted: active = activation above about 30%; inactive = the rest.

O=C(Nc1nnc(Cc2ccc(Cl)cc2)s1)C1CCN(C(=O)c2ccco2)CC1	none (no result: TRHR enhancer, D1 antagonist, D1 PAM, D1 ag, TRHR agonist)
COc1ccc(-c2[nH]ncc2C(=O)NCc2cccc(F)c2)cc1	TRHR enhancer 37 (no result: GRP78 ERSR act)
Cc1ccccc1C(=O)NC1CCN(Cc2ccccc2)CC1	D1 antagonist -33
CCCCNC(=O)c1ccc2c(=O)n(-c3ccccc3)c(=O)[nH]c2c1	D1 antagonist -64
NC(=O)c1cc2ccc(O)cc2oc1=NCc1ccccc1	D1 ag 150
CC(=O)Nc1ccc(/C=C/C(=O)c2ccc(-n3nncc3-c3ccccc3)cc2)cc1	none (no result: TRHR enhancer, D1 antagonist, D1 PAM, D1 ag, TRHR agonist)
Cc1cc(C)c(OCCOCCN2CCN(C)CC2)c(Cl)c1	none
Cc1ccc(-c2ccc(S(=O)(=O)NCC3CCCO3)cc2)cc1 (configuration not stated)	D1 antagonist -31.6
COC(=O)C1=C(C)N(Cc2ccccc2)C2=C(C(C)=O)C[C@@](O)(C(=O)OC)C(=O)N2C1c1ccccc1 (some centres not stated)	none (no result: TRHR enhancer, D1 antagonist, D1 PAM, D1 ag, TRHR agonist)
CCn1c(SCc2ccccc2)nc2c1c(=O)[nH]c(=O)n2C	none
COc1cc(C2NC(=O)NC3=C2C(=O)OC3)cc(OC)c1OC (configuration not stated)	none
Cc1ccc(C)c(Nc2c([N+](=O)[O-])ccc3nonc23)c1	D1 ag 108
O=[N+]([O-])c1cccc(S(=O)(=O)Nc2nc3ccccc3nc2Nc2cccc(S(=O)(=O)N3CCCCC3)c2)c1	D1 antagonist -32
Cc1ccccc1C(=O)Nc1sc2c(c1C(=O)N1CCCCC1)CCC(C(C)(C)C)C2 (configuration not stated)	none
Cc1ccsc1C(=O)OCC(=O)Nc1cccc(S(=O)(=O)NC2=NCCCCC2)c1	D1 antagonist -42.3
Cc1noc(C)c1C(=O)N1CCC[C@@]2(CCN(c3ccccc3)C2)C1	none (no result: TRHR enhancer, D1 antagonist, D1 PAM, D1 ag, TRHR agonist)
C1=Nc2c(Nc3ccccc3)ncnc2Oc2ccccc21	none
CC(C)Oc1ccc(C(=O)NC2CCCCC2)cc1	none
COC(=O)c1ccc(OCC2c3cc(OC)c(OC)cc3CCN2C(=O)c2cccc(C)c2)cc1 (configuration not stated)	D1 antagonist -33
COc1ccc(-n2cc(C(=O)NCCc3ccc(C)cc3)c3ccccc3c2=O)cc1	D1 antagonist -39.4
O=S(=O)(c1ccc(F)cc1)N1CCN(c2nc(-c3ccccc3)nc3cc(Cl)ccc23)CC1	none
C#CC1(OC(C)=O)CCC2C3CCC4=CC(OC(C)=O)CCC4C3CCC21C (configuration not stated)	none (no result: TRHR enhancer, D1 antagonist, D1 PAM, D1 ag, TRHR agonist)
CCCCC(=O)OCC(=O)c1[nH]c(C)c(C(C)=O)c1C	TRHR enhancer 35
COC(=O)c1scc(S(=O)(=O)C(C)(C)C)c1N	D1 antagonist -37
Cc1ccc(SCc2c(C(=O)N/N=C/c3ccoc3)nnn2-c2nonc2N)cc1	D1 antagonist -45
COc1ccccc1C(=O)NCCC(=O)NCC(c1ccccc1OC)N1CCCC1 (configuration not stated)	none
O=c1oc2ccc3ccccc3c2cc1-c1nnc(Nc2ccccc2F)s1	none
Cc1ccccc1C(=O)N1CCCC(N2CCN(Cc3ccc4c(c3)OCO4)CC2)C1 (configuration not stated)	D1 antagonist -52
Cc1ccc(C2CC(=O)Nc3cc4c(cc32)OCCO4)cc1 (configuration not stated)	D1 ag 31.6
CCOc1ccc(NS(=O)(=O)c2ccc(C(=O)NCCN3CCOCC3)cc2)cc1	none
O=C(O)CCN1C(=O)C2C3c4ccccc4C(c4ccccc43)[C@@H]2C1=O (some centres not stated)	D1 antagonist -31
Cc1nnc(NC(=O)C2CC(=O)N(c3ccc4c(c3)OCCO4)C2)s1 (configuration not stated)	TRHR enhancer 35.2
CCOc1ccc(C(=O)NCc2nc3cccnc3n2Cc2ccc(F)cc2)cc1OCC	none
COc1cc2c(cc1OC)C(C1C(=O)CCCC1=O)N(C(=O)CCl)CC2 (configuration not stated)	none
CCOC(=O)c1ccc(NC(=O)Cn2nnc(-c3ccc(C(F)(F)F)cc3)n2)cc1	TRHR enhancer 44
COC(=O)C1=NN(C(=O)c2ccc(Br)cc2)C(O)(C(C)(C)C)C1 (configuration not stated)	D1 ag 32
CCN(CC)CCNc1nc2ccccc2n1C	D1 antagonist -37.4
CC(=O)ON(C(C)=O)c1ccc(/C=C2/C=Cc3ccccc32)cc1	none (no result: TRHR enhancer, D1 antagonist, D1 PAM, D1 ag, TRHR agonist)
N=c1c2c(-c3ccccc3)c(-c3ccccc3)n(Cc3ccco3)c2ncn1Cc1ccccc1	D1 ag 35
CC1(c2ccc(OC(F)F)cc2)NC(=O)N(CC(=O)c2ccc3c(c2)OCO3)C1=O (configuration not stated)	D1 antagonist -43, D1 ag 47
CC(OC(=O)c1ccc2c(=O)n3c(nc2c1)CCCCC3)C(=O)Nc1ccc(F)cc1Cl (configuration not stated)	D1 antagonist -37.0
CC(C)N=c1c([N+](=O)[O-])nn(C)n1O	D1 antagonist -58
CCCS(=O)(=O)c1c(S(=O)(=O)CCC)c2cc(C(C)(C)C)ccn2c1C(=O)c1ccccc1	none
O=C(C1CCOCC1)N1CCC(CO)(CCc2ccccc2)CC1	none
FC(F)(F)c1nc(NCc2ccccc2)c2nnn(Cc3ccccc3)c2n1	none
CCCn1c(=N)n(CC(O)COc2cccc(C)c2)c2ccccc21 (configuration not stated)	D1 ag 44
COCC(=O)Nc1cc(C(=O)N2CCCOc3c(cccc3OC)C2)c2c(c1)nc(C1CCC1)n2C	none (no result: TRHR enhancer, D1 antagonist, D1 PAM, D1 ag, TRHR agonist)
O=C(CN(c1cccc(C(F)(F)F)c1)S(=O)(=O)c1ccc(Cl)c([N+](=O)[O-])c1)NCc1ccccc1	D1 antagonist -31
O=S(=O)(c1ccccc1Cl)N1CCC(Cc2ccccc2)CC1	none
CC(C)NC(=O)CSc1nnc2sc3ccccc3n12	none
CC(C)N1CCC1(C)C(=O)Nc1cccc2ccccc12 (configuration not stated)	none (no result: TRHR enhancer, D1 antagonist, D1 PAM, D1 ag, TRHR agonist)
CCOC(=O)c1nnn(-c2nonc2N)c1-c1ccc(C)cc1	none
CCC1(C)COC(C)(CC(=O)NNC(=O)Nc2ccccc2)OC1 (configuration not stated)	none
